Values joined by “and” are separate entries in the source; they are usually repeats but may differ in a detail not shown here. Identical values can stand only once. Compounds without any hit were thinned out: in the full panel of roughly 83,000, 20% have a hit.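 Results are percent growth after 48 hours of single-concentration exposure. 100 means growth as in untreated cells, lower positive values show inhibition; negative values down to -100 show cell death.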 A number with no mark means an inactive call. Active and inactive are the calls of the source. The calls were made as follows: active = growth percent below 10; inactive = the rest.

The test concerns MDA-MB-468 breast. Kind of test: NCI-60 one-dose screen, 48 h (100 = growth as untreated, 0 = no growth, -100 = all killed). Conditions: 10 µM unless noted.
For the molecule `O=C(O)Cc1cccc2ccccc12`, the growth was 121%.
The result for `CC(=O)CC(=O)c1ccccc1.[Cu+2]` reads 96.7%; that for `COc1nccc2c(Sc3ccccc3)nc(N)nc12`, 112%.
Take `Cn1c2ccccc2c2c3[nH]c(=O)[nH]c(=O)c3c3c4ccccc4n(C)c3c21`: the growth was 32.4%.
As to `O=[N+]([O-])c1ccc(N/N=C(\C(=N/Nc2ccc([N+](=O)[O-])cc2[N+](=O)[O-])c2ccccc2)c2ccccc2)c([N+](=O)[O-])c1`, the growth is 86.4%.
With `COc1ccc(C(c2cc(OC)c(OC)c(OC)c2)N2CCCC2)cc1` (stereo not given) the figure was 54.8%; with `Cc1cccc(C[C@H](NC(=O)Nc2ccc(Cl)cc2F)C(=O)N[C@@H]2C(=O)N3C[C@H](O)C[C@H]3C(=O)N3CCN(C)C[C@H]3C(=O)N[C@@H](C)C(=O)N3C[C@H](C)C[C@H]3C(=O)O[C@H]2C)c1`, 15.7%; with `Cn1ccnc1CN1CCSC(C(=O)Nc2ccccc2)C1` (stereo not given), 87.8%.
The result for `O=C(Nc1cc(C(F)(F)F)cc(C(F)(F)F)c1)c1cc(Cl)ccc1O` reads -24% (active) and -1.83% (active); that for `Cc1ccc(Sc2ccccc2N)cc1`, 81.2%; that for `CNS(=O)(=O)c1ccc(Cl)c(Cl)c1`, 101%.
With `O=C(Cn1ccnc1)Nc1ccc(-c2nc3ccccc3s2)cc1` the figure was 0.748% (active); with `O=C(O)C1C2CCC1C(O)C2` (stereo not given), 97.7% and 110%.
As to `COc1ccc(NC(=O)CCl)cc1`, the growth is 73.6%.
In the case of `O=C(/C=C/C=C/c1ccc2c(c1)OCO2)N/N=C\c1ccc(O)cc1O`, the growth was -2.83% (active).
With `COCCOC(=O)NC(=O)Nc1ccc(/C(=N/O)c2ccc(Cl)cc2)cc1` the figure was 19.8%.
With `COc1ccc(NC(=O)CCn2cnc3c(cc(-c4ccccc4)n3-c3ccccc3)c2=O)cc1` the figure was 79.5%; with `Cc1ccccc1Nc1nc2nonc2nc1Nc1cccc(C)c1C`, 12.3%.
As to `CC(=O)O[C@H]1CC[C@]2(C)[C@H]3C(=O)C=C4[C@@H]5C[C@](C)(C(=O)N6CCCNCC6)CC[C@]5(C)CC[C@@]4(C)[C@]3(C)CC[C@H]2C1(C)C`, the growth was -85.2% (active).
The result for `CSc1oc(C)nc1[P+](c1ccccc1)(c1ccccc1)c1ccccc1` reads -4.41% (active).
With `Cc1cc(C)c2c(c1)N(C)c1ncnc(-n3cnc4cc(C)ccc43)c1CC2C` (stereo not given) the figure was 6.16% (active); with `Cc1cc(N=C2C=CC(=[N+](C)C)C=C2)c(N)cc1N`, 39.6%; with `Cc1ccc2c(C(C[N+](=O)[O-])c3ccccc3)c(-c3ccccc3)[nH]c2c1` (stereo not given), -9.08% [9.5 µM] (active).
Consider `Fc1ccc(-c2cnc3nonc3n2)c(F)c1`, for which the growth is 73.3%.
The result for `NCCCN(CCCN)CCCNCc1c2ccccc2c(CNCCCN(CCCN)CCCN)c2ccccc12` reads 83.4%.
With `CC(C)c1ccc(C(=O)OC(=O)c2ccc(C(C)C)cc2)cc1` the figure was 110%.
The result for `CCOC(=O)c1cc2c(n1Cc1ccccc1)-c1oncc1CC2` reads 40.1%; that for `O=C(/C=C/c1ccc(Cl)cc1)/C=C/c1cc2ccccc2[nH]c1=O`, 55.9%; that for `COc1ccc(-c2c(-c3cc(OC)c4c(c3)OCO4)noc2N)cc1`, -2.08% (active).
For the molecule `CC(=O)/C(Cc1ccccc1)=N/O`, the growth was 99.1%.
In the case of `COC(=O)C1=C(C)C(=O)CC1`, the growth was 110%.
With `COc1cc2c(cc1-c1c(C)noc1C)ncc1nc(C3CCOCC3)n([C@H](C)COC(F)F)c12` the figure was 40%.
With `CCOC(=O)Nc1ccc2c3c(cccc13)-c1ccccc1-2` the figure was -11.5% (active); with `COc1ccc(/C=N/Nc2nc3ccccc3s2)cc1`, 84.8%; with `Clc1cc(Cl)c(OCCCCCCN2CCNCC2)c(Cl)c1`, -12.2% (active).
With `CNc1cccc2c1C(=O)c1cccc(N)c1C2=O` the figure was 46.1%; with `C/C(Cc1ccc(Cl)cc1)=C(/c1ccc(Cl)cc1)c1ccc(OCCN2CCCC2)cc1`, 66.1%; with `Nc1nccc2c1ccn2-c1ccc(NC(=O)c2ccc(N3CCOCC3)c(C(F)(F)F)c2)cc1`, 27.6%.
With `COc1ccc(-c2[nH]ncc2-c2cc3c(c(OC)c2)OCC(=O)N3)cc1`, the growth is -6.47% (active).
With `CN1C(=O)c2cc(Cl)nc3c(NC(=O)c4cccc(Cl)c4)c(Cl)c(NC(=O)c4cccc(Cl)c4)c1c23` the figure was -19.6% (active).

The values are drawn from PubChem BioAssay (NCI).
